Experimental data taken from PubChem BioAssay (NCI).
The panel holds about 83,000 compounds, 20% with a hit somewhere; the sample as a whole holds those more often.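 96-well plates, one dose, 48 hours. Percent growth reported; active if below 10.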 A number with no mark means an inactive call. Calls of active or inactive are those of the source.

Experiments:
Assay in all cases: NCI-60 one-dose screen, 48 h (100 = growth as untreated, 0 = no growth, -100 = all killed)
Details in all cases: 10 µM unless noted
HCT-15 colon = test system: HCT-15 colon
HT29 colon = test system: HT29 colon
SNB-75 CNS = test system: SNB-75 CNS
SNB-19 CNS = test system: SNB-19 CNS
U251 CNS = test system: U251 CNS
PC-3 prostate = test system: PC-3 prostate
SK-MEL-5 melanoma = test system: SK-MEL-5 melanoma
UACC-62 melanoma = test system: UACC-62 melanoma
LOX IMVI melanoma = test system: LOX IMVI melanoma
SK-MEL-28 melanoma = test system: SK-MEL-28 melanoma
SK-MEL-2 melanoma = test system: SK-MEL-2 melanoma
EKVX NSCLC = test system: EKVX NSCLC
SN12C renal = test system: SN12C renal
UO-31 renal = test system: UO-31 renal
TK-10 renal = test system: TK-10 renal
ACHN renal = test system: ACHN renal
CAKI-1 renal = test system: CAKI-1 renal
A498 renal = test system: A498 renal
CCRF-CEM leukemia = test system: CCRF-CEM leukemia
MOLT-4 leukemia = test system: MOLT-4 leukemia

Row | Structure (SMILES) | growth (HCT-15 colon) | growth (HT29 colon) | growth (SNB-75 CNS) [%] | growth (SNB-19 CNS) | growth (U251 CNS) | growth (PC-3 prostate) | growth (SK-MEL-5 melanoma) | growth (UACC-62 melanoma) [%] | growth (LOX IMVI melanoma) | growth (SK-MEL-28 melanoma) [%] | growth (SK-MEL-2 melanoma) [%] | growth (EKVX NSCLC) [%] | growth (SN12C renal) [%] | growth (UO-31 renal) | growth (TK-10 renal) [%] | growth (ACHN renal) | growth (CAKI-1 renal) [%] | growth (A498 renal) | growth (CCRF-CEM leukemia) | growth (MOLT-4 leukemia)
1 | CC(=O)N1C(=S)NC(=O)C1CC(C)C (stereo unspecified) | 99.7% | 115% | 103 | 102% | 101% | 106% | 106% | 93.7 | 95.5% | 101 | 102 | 102 | 101 | 93.2% | 100 | 105% | 96.3 | 109% | 103% | 105%
2 | O=C(Nc1ccc2c(ccn2Cc2ccccn2)c1)c1cnccn1 | 112% | 109% | 57.9 | 102% | 105% | 101% | 97.5% | 89.6 | 98.3% | 111 | 103 | 75.7 | 75.9 | 57% | 61.9 | 100% | 66.2 | 40.8% |  | 101%
3 | C#Cc1nc(C(C)=O)cs1 | 99.4% | 110% | 85.5 | 102% | 102% | 98.4% | 104% | 94.3 | 94.7% | 106 | 111 | 103 | 102 | 90.1% | 104 | 106% | 87.2 | 106% | 96.9% | 101%
4 | N/C(=N\C(N)=N\c1nc2ccccc2s1)c1ccc(C(F)(F)F)cc1 | 28.8% | 105% | 97.2 | 90.3% | 41.9% | 8.57% (active) | 89% | 97.8 | 18.3% | 94.8 | 108 | 54.8 | 36.5 | -19.1% (active) | 102 | 27.8% | 80.2 | 70.9% | 54.7% | 68.6%
5 | O=S(=O)(Oc1ccc(-c2nnc(Nc3ccccc3)s2)cc1)C(F)(F)C(F)(F)C(F)(F)C(F)(F)C(F)(F)C(F)(F)F | 98.7% | 109% | 99.9 | 101% | 107% | 110% | 108% | 90.8 | 99.8% | 105 | 106 | 99.1 | 98.7 | 98.2% | 109 | 103% | 92.7 | 99.5% | 102% | -29.1% (active)
6 | CC1(C)[C@@H](O)CC[C@]2(C)[C@H]3CC[C@@H]4[C@H]5[C@H](C(=O)/C=C\c6ccccn6)CC[C@]5(O)CC[C@@]4(C)[C@]3(C)CC[C@@H]12 | 15% | 28% | 26.2 | 48.3% | 37.7% | 39.9% | 54.1% | 41.7 | -21.8% (active) | 51.4 | 77.8 | 42.5 | 50.5 | 50.8% | 77.5 | 32.6% | 33.9 | 22% | -0.82% (active) | -8.46% (active)
7 | CS(=O)(=O)Nc1cc(-c2ccc3ncc(C#N)c(N[C@H](CO)c4ccccc4)c3c2)cnc1Cl | 36.7% | 74.3% | 36 | 41.7% | 36.1% | 32.7% | -77.3% (active) | 13.7 | 26.9% | 35.2 | 10.3 | 66.9 | 31.1 | 43.4% | 34.8 | 81.4% | 33.3 | 7.35% (active) |  | 14.7%
8 | CC1(C)[C@@H](O)CC[C@]2(C)[C@H]3CC[C@@H]4[C@H]5[C@H](C(=O)/C=C\c6ccncc6)CC[C@]5(O)CC[C@@]4(C)[C@]3(C)CC[C@@H]12 | 20.3% | 34.7% | 21.2 | 58.7% | 61.1% | 67.5% | 80.6% | 46.9 | 5.63% (active) | 74.8 | 94.9 | 42.8 | 75.1 | 53.1% | 100 | 52.5% | 35.1 | 46.6% | 8.75% (active) | 27.9%
9 | Cn1ccnc1C(=O)/C=C/c1ccc(NC(=O)c2c(F)c(F)c(F)c(F)c2F)cc1 | 85.9% | 112% | 103 | 98.3% | 99% | 100% | 91.2% | 97.2 | 81.6% | 105 | 112 | 99.7 | 101 | 79.7% | 133 | 101% | 107 | 113% | 86% | 85.2%
10 | CN1CCN(c2ccc(/C=N/n3cnc4oc(-c5ccccc5)cc4c3=N)cc2)CC1 | 83.9% | 66.2% | 55.3 | 101% | 100% | 63.2% | 88.6% | 93 | 61.3% | 77.8 | 103 | 88.4 | 66 | 63.7% | 119 | 70.1% | 72.5 | 81.4% | 44.8% | 44.4%
11 | Cc1ccc(NC(=O)CNc2cc(C(N)=O)cc(F)c2C)c(Cl)c1 | 103% | 114% | 48.4 | 101% | 106% | 85.7% | 97.1% | 81.5 | 94.1% | 99.5 | 101 | 47.5 | 77.1 | 50.4% | 102 | 88.9% | 62.6 | 39% |  | 90.5%
12 | Cn1ccnc1C(=O)/C=C/c1ccc(CNC(=O)c2ccc(S(F)(F)(F)(F)F)cc2)cc1 | -5.91% (active) | 10.4% | 57.6 | 3.58% (active) | 8.6% (active) | 26.4% | 61.3% | 31.2 | -80.3% (active) | 82.4 | 92.9 | 40 | 25.6 | 34.7% | 91.1 | 49.8% | 47 | 73.5% | 2.63% (active) | 0.864% (active)
13 | Oc1[nH]c2ccccc2c1Nn1c(N=N/C=c2/ccc3c(c2)C=NN=3)n[nH]c1=S | 115% | 19.4% | 66.7 | 98.9% | 111% | 97.4% | 92% | 98.9 | 97.6% | 115 | 104 | 64.2 | 93.9 | 74.8% | 165 | 96.8% | 82.8 | 82.9% |  | 103%
14 | COc1ccc([C@@H]2c3[nH]c4ccccc4c3C[C@H]3C(=O)N(C4CCN(CC5CCCCC5)CC4)CC(=O)N23)c(OC)c1 | 56.5% | 1.45% (active) | 83.2 | 86.4% | 72.4% | 49.3% | 73.3% | 93.9 | 54.3% | 89.1 | 95.9 | 61.6 | 81.6 | 37.3% | 98.2 | 81.3% | 44.7 | 78.9% | 60.5% | 46.1%
15 | O=C(CSc1nnc(-c2ccc(Cl)cc2)n1-c1ccccc1)Nc1cccc(Cl)c1 | 79.5% | 71.6% | 42.5 | 80.2% | 50.2% | 75.5% | 96.4% | 97.7 | 7.5% (active) | 97.8 | 101 | 62.3 | 25.4 | 12.6% | 75.1 | 9.9% (active) | 64.9 | 95.9% | 78.3% | 85.6%
16 | O=C(CCn1cc[n+](CC(=O)c2ccc(-c3ccccc3)cc2)c1)Nc1cccc2cccnc12 | 96.5% | 70.7% | 45.4 | 61.4% | 61.2% | 55.9% | 81.1% | 58.8 | 82.5% | 67.3 | 90.1 | 81.9 | 77.4 | 88.1% | 117 | 104% | 104 | 98.8% | 78.4% | 84.3%
